Laboratory results taken from PubChem BioAssay AID1159580 (chemical genetic matrix, 2015).
“And” between values parts separate entries of the source, which are not always exact repeats. Equal values may be shown once. Among all 5,500 compounds or so, about 2,000 (36%) were called active. About 18% were inconclusive and are not listed. Rule as the data show it: active = normalized growth mostly below about 0.91 (no sharp cut-off); inconclusive = no clear call, values can overlap the other calls; inactive = mostly above about 0.92. Some of the results follow.

Assay: chemical genetic growth profiling, strain panel (AID 1159580);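 also: tested at 20 µM; growth read once vehicle control cultures reached saturation at 30 °C; 1 = growth at the plate median or of vehicle wells; lower values mean less growth of the strain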
Settings: S. cerevisiae deletion strains, growth OD

Measured: normalized growth

CO[C@@]1(NC(=O)C(C(=O)O)c2ccc(O)cc2)C(=O)N2C(C(=O)O)=C(CSc3nnnn3C)CO[C@@H]21 (stereo partly specified)
inactive: locus YAL013W, strain DEP1, stronger effect = lower value 1.01 | locus YAL021C, strain ccr4, stronger effect = lower value 0.993 | locus YAL026C, strain drs2, stronger effect = lower value 1 | locus YAL030W, strain snc1, stronger effect = lower value 0.982 | locus YBL061C, strain skt5, stronger effect = lower value 0.979 | locus YBR021W, strain FUR4, stronger effect = lower value 0.998 | locus YBR023C, strain chs3, stronger effect = lower value 0.994 | locus YBR171W, strain sec66, stronger effect = lower value 0.984 | locus YBR229C, strain ROT2, stronger effect = lower value 1 | locus YBR231C, strain swc5, stronger effect = lower value 0.956 | locus YBR279W, strain paf1, stronger effect = lower value 0.995 | locus YCL011C, strain gbp2, stronger effect = lower value 0.955 | locus YCL016C, strain dcc1, stronger effect = lower value 0.955 | locus YCL029C, strain bik1, stronger effect = lower value 1.03 | locus YCL061C, strain MRC1, stronger effect = lower value 1 | locus YCL069W, strain vba3, stronger effect = lower value 0.991 | locus YCR088W, strain abp1, stronger effect = lower value 0.984 | locus YDL005C, strain med2, stronger effect = lower value 0.991 | locus YDL035C, strain GPR1, stronger effect = lower value 0.999 | locus YDL040C, strain nat1, stronger effect = lower value 0.989 | locus YDL074C, strain BRE1, stronger effect = lower value 1.03 | locus YDL101C, strain DUN1, stronger effect = lower value 1.01 | locus YDL134C, strain PPH21, stronger effect = lower value 1 | locus YDL185W, strain tfp1, stronger effect = lower value 1.03 | locus YDL192W, strain arf1, stronger effect = lower value 1.02 | locus YDR001C, strain nth1, stronger effect = lower value 0.977 | locus YDR069C, strain doa4, stronger effect = lower value 1.01 | locus YDR101C, strain arx1, stronger effect = lower value 1.01 | locus YDR137W, strain rgp1, stronger effect = lower value 0.98 | locus YDR150W, strain NUM1, stronger effect = lower value 1.02 | locus YDR159W, strain sac3, stronger effect = lower value 1.01 | locus YDR162C, strain NBP2, stronger effect = lower value 1 | locus YDR195W, strain ref2 1 | locus YDR297W, strain sur2, stronger effect = lower value 0.971 | locus YDR318W, strain mcm21, stronger effect = lower value 1.02 | locus YDR334W, strain swr1, stronger effect = lower value 0.942 | locus YDR335W, strain msn5, stronger effect = lower value 0.981 | locus YDR388W, stronger effect = lower value 1.02 | locus YDR392W, strain spt3, stronger effect = lower value 0.909 | locus YDR502C, strain sam2, stronger effect = lower value 1.01 | locus YEL003W, strain gim4, stronger effect = lower value 0.99 | locus YEL037C, strain rad23, stronger effect = lower value 0.988 | locus YEL061C, strain CIN8 (second series), stronger effect = lower value 0.982 | locus YEL061C, strain CIN8, stronger effect = lower value 1.01 | locus YER015W, strain faa2, stronger effect = lower value 0.982 | locus YER016W, strain bim1, stronger effect = lower value 1 | locus YER110C, stronger effect = lower value 1.02 | locus YER111C, strain swi4, stronger effect = lower value 0.983 | locus YER155C, strain BEM2 (second series), stronger effect = lower value 0.993 | locus YER155C, strain BEM2, stronger effect = lower value 1.01 | locus YER167W, strain BCK2, stronger effect = lower value 1 | locus YFR010W, strain ubp6, stronger effect = lower value 0.996 | locus YGL078C, strain dbp3, stronger effect = lower value 0.998 | locus YGL086W, strain mad1, stronger effect = lower value 1.01 | locus YGL167C, strain pmr1, stronger effect = lower value 0.987 | locus YGL173C, strain kem1, stronger effect = lower value 0.992 | locus YGL227W, strain vid30, stronger effect = lower value 0.99 | locus YGL240W, strain doc1, stronger effect = lower value 0.987 | locus YGL248W, strain PDE1, stronger effect = lower value 1.01 | locus YGL253W, strain hxk2, stronger effect = lower value 0.996 | locus YGR078C, strain PAC10, stronger effect = lower value 1.02 | locus YGR135W, strain pre9, stronger effect = lower value 1 | locus YGR229C, strain SMI1, stronger effect = lower value 1 | locus YGR252W, strain gcn5, stronger effect = lower value 0.93 | locus YHR013C, strain ard1, stronger effect = lower value 0.962 | locus YHR027C, strain rpn1, stronger effect = lower value 0.964 | locus YHR030C, strain SLT2, stronger effect = lower value 1.01 and 0.97 | locus YHR079C, strain IRE1 (second series), stronger effect = lower value 1.02 | locus YHR079C, strain IRE1, stronger effect = lower value 0.99 | locus YHR094C, strain hxt1, stronger effect = lower value 1.02 | locus YHR129C, strain ARP1, stronger effect = lower value 1 | locus YHR142W, strain chs7, stronger effect = lower value 0.974 | locus YHR200W, strain rpn10, stronger effect = lower value 1.02 | locus YIL066C, strain RNR3, stronger effect = lower value 1.02 | locus YIL073C, strain SPO22, stronger effect = lower value 1.04 | locus YIL125W, strain kgd1, stronger effect = lower value 1.01 | locus YIR030C, strain dcg1, stronger effect = lower value 1.02 | locus YJL092W, strain hpr5, stronger effect = lower value 0.983 | locus YJL095W, strain BCK1 (second series), stronger effect = lower value 0.982 | locus YJL095W, strain BCK1, stronger effect = lower value 1.01 | locus YJL115W, strain asf1, stronger effect = lower value 0.96 | locus YJL129C, strain trk1, stronger effect = lower value 0.999 | locus YJL134W, strain LCB3, stronger effect = lower value 1 | locus YJL154C, strain vps35, stronger effect = lower value 0.975 | locus YJL164C, strain tpk1, stronger effect = lower value 0.989 | locus YJL166W, strain qcr8, stronger effect = lower value 0.951 | locus YJL168C, strain set2, stronger effect = lower value 1.02 | locus YJL187C, strain SWE1 (second series), stronger effect = lower value 1.02 | locus YJL187C, strain SWE1, stronger effect = lower value 0.986 | locus YJR043C, strain POL32, stronger effect = lower value 1.01 | locus YJR066W, strain TOR1, stronger effect = lower value 0.918
